PubChem BioAssay (NCATS)
Results filed as inconclusive are left out. Active and inactive are the calls of the source. Calls come from the whole dose curve; as a rule, active = well fitted inhibition curve with a large enough effect; inconclusive = small, poorly fitted or top-dose-only effect; inactive = flat fitted curve, though single readings scatter.

How the values were obtained:
Experiment in all cases: qHTS profiling for inhibitors of Plasmodium falciparum proliferation (AID 504749); note: nearly all actives have a fitted effect of over 60% in size
Conditions in all cases: P. falciparum in erythrocytes, SYBR Green DNA, 72 h; series mostly up to 28.7 µM
C2A = tested on: C2A
Procedure, shortened: (§1)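 Quantitative HTS: compounds pinned into medium, infected erythrocytes added (0.3% parasitemia, 2.5% hematocrit), 72 h culture at 37 C under 5% CO2. Saponin/Triton lysis with SYBR Green I, overnight RT, then fluorescence read.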

CP185 = tested on: CP185
Procedure, shortened: as §1

CP191 = tested on: CP191
Procedure, shortened: as §1

CP192 = tested on: CP192
Procedure, shortened: as §1

CP194 = tested on: CP194
Procedure, shortened: as §1

CP201 = tested on: CP201
Procedure, shortened: as §1

CP203 = tested on: CP203
Procedure, shortened: as §1

CP211 = tested on: CP211
Procedure, shortened: as §1

CP217 = tested on: CP217
Procedure, shortened: as §1

CP215 = tested on: CP215
Procedure, shortened: as §1

Measured: Potency
Potency is the fitted concentration of half-maximal effect.

Cc1onc(-c2ccccc2)c1-c1ccc(S(N)(=O)=O)cc1
not listed: CP215
inactive: all other assays above

CCCCCC(C)N (stereo not given)
not listed: CP191 | CP217
inactive: all other assays above

CC(CN(C)C)C(C)(O)Cc1ccc(Cl)cc1 (stereo not given)
active: CP203 13.5 µM
inactive: C2A | CP191 | CP201 | CP217

CCCCCCCCCCOc1cc2c(=O)c(C(=O)OCC)c[nH]c2cc1OCC
active: C2A 0.01 µM | CP185 0.0022 µM
inactive: CP192 | CP217

O=C1c2ccccc2C(=O)C1c1ccc(Br)cc1
inactive: C2A | CP185 | CP192 | CP194 | CP201 | CP211

CC(=O)OCC(COC(C)=O)OC(C)=O
not listed: CP192
inactive: all other assays above

COc1nccnc1NS(=O)(=O)c1ccc(N)cc1
not listed: CP215
inactive: all other assays above

CCN(CC)CC1CCCCN1CC(=O)N1c2ccccc2C(=O)Nc2cccnc21 (stereo not given)
not listed: CP211
inactive: all other assays above

CC(=O)OC[C@H]1O[C@@](COC(C)=O)(O[C@H]2O[C@H](COC(C)=O)[C@@H](OC(C)=O)[C@H](OC(C)=O)[C@H]2OC(C)=O)[C@@H](OC(C)=O)[C@@H]1OC(C)=O
not listed: CP185 | CP191 | CP217
inactive: all other assays above

CC(=O)N(CC(O)CO)c1c(I)c(C(=O)NCC(O)CO)c(I)c(C(=O)NCC(O)CO)c1I (stereo not given)
not listed: CP191
inactive: all other assays above

CCN(CC)S(=O)(=O)c1ccc(C(=O)O)cc1
not listed: CP192
inactive: all other assays above

CC[N+](C)(CC)CCOC(=O)C1c2ccccc2Oc2ccccc21
not listed: CP191
inactive: all other assays above

CCOC(=O)[C@H](CCc1ccccc1)N[C@@H](C)C(=O)N1CCC[C@H]1C(=O)O
not listed: CP215
inactive: all other assays above

Cc1c(NC(=O)c2cccnc2)c(=O)n(-c2ccccc2)n1C
not listed: CP215
inactive: all other assays above

Cc1cc(O)cc(C)c1Cl
not listed: CP191
inactive: all other assays above

O=S1(=O)OC(c2ccc(O)cc2)(c2ccc(O)cc2)c2ccccc21
not listed: CP215
inactive: all other assays above

Nc1ncnc(Nc2ccccc2)n1
not listed: CP191
inactive: all other assays above

Cc1cc(C)c(NC(=O)CN(CC(=O)O)CC(=O)O)c(C)c1Br
inactive: CP192 | CP194 | CP201 | CP203 | CP211 | CP215

O=C1C(c2[nH]c3ccccc3c2O)=Nc2ccccc21
inactive: CP185 | CP192 | CP194 | CP201

NC(=O)CCCCC1CCSS1 (stereo not given)
not listed: CP215
inactive: all other assays above

FC(F)(F)C(Cl)Br (stereo not given)
not listed: CP194
inactive: all other assays above

Cc1cc(-n2nc3ccc(Cl)cc3n2)c(O)c(C(C)(C)C)c1
inactive: CP192 | CP194 | CP201 | CP203 | CP211 | CP215

NNc1nnc(NN)c2ccccc12
not listed: CP201 | CP215
inactive: all other assays above

Nc1ccc(C(=O)Oc2ccccc2)c(O)c1
not listed: CP215
inactive: all other assays above

CCCNC(C)(C)COC(=O)c1ccccc1
not listed: CP203
inactive: all other assays above

Cc1[nH]c(C)c(Cl)c(=O)c1Cl
not listed: CP191 | CP201 | CP211
inactive: all other assays above
